Experimental data as given in PubChem BioAssay AID652195 (Johns Hopkins Ion Channel Center, 2013).
Activity calls are given as the source filed them.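 How the source made its calls: active means peak TRPC6 channel inhibition above 30% at some tested dose, with a fitted dose response curve; inactive means no inhibition at any dose or no curve fitted.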

Each compound was assayed against Short transient receptor potential channel 6 (Mus musculus) (UniProt Q61143) (assay: TRPC6 inhibition potency of TRPC4 inhibitor analogs, dose response, selectivity assay for selective TRPC4 inhibitor project, HEK293 cells, membrane potential dye, quadruplicate (AID 652195)). Conditions: FDSS; series mostly up to 20 µM; membrane potential ratio (lower = inhibition): at the top concentration.
Sequence of Short transient receptor potential channel 6 (Mus musculus) (Q61143 whole entry, looked up): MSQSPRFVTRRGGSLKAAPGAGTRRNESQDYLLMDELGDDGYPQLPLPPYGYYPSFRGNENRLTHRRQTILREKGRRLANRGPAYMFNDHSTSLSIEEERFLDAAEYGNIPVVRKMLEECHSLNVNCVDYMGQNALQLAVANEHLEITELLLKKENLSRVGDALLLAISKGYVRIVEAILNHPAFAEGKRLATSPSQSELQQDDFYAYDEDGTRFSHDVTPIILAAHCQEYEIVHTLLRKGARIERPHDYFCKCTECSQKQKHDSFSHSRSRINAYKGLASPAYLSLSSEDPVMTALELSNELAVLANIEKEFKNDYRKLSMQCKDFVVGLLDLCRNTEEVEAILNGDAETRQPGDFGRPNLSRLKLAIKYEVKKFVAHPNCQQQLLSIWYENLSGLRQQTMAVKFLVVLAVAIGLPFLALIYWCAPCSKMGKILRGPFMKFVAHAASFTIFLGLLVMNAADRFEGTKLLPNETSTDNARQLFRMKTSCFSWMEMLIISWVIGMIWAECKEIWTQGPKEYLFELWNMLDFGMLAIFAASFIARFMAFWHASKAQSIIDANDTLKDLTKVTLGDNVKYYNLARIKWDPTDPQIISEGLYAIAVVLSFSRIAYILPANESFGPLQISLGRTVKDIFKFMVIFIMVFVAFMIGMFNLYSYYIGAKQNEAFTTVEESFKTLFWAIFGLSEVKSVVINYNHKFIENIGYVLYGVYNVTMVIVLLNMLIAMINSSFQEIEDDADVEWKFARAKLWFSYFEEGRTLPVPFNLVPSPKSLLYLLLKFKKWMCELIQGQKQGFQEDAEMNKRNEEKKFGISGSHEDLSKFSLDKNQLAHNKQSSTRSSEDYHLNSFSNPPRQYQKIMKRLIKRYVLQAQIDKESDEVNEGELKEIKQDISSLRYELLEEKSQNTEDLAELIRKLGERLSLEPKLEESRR

Membrane potential ratio (lower = inhibition), inactive:
Cc1cc(-n2ccnc2)nc2ccccc12 50.2
FC1CCN(c2ccc3ccccc3n2)CC1 37.4
Cc1cc(-n2cccn2)nc2ccccc12 42.6
Cc1cc(N2CCC(F)(F)CC2)nc2ccccc12 43.2
Cc1cc(N2CCC(O)CC2)nc2ccccc12 44.3
Cc1cc(N2CCCC(F)C2)nc2ccccc12 (centres undefined) 35.9
OC1CCN(c2ccc3ccccc3n2)CC1 50.8
C[C@H]1CCCN1c1ccc2ccccc2n1 30.5
O=C1CCN(c2ccc3ccccc3n2)CC1 43.8
FC1(F)CCN(c2ccc3ccccc3n2)CC1 39.6
Cc1cc(N2CCC(F)CC2)nc2ccccc12 37.7
OC1CCCN(c2ccc3ccccc3n2)C1 (centres undefined) 36.9
Cc1cc(N2CCC(=O)CC2)nc2ccccc12 40.5
Cc1cc(N(C)C)nc2ccccc12 37.2
OC1CCN(c2ccc3ccccc3n2)C1 (centres undefined) 42.2
c1ccc2nc(N3CCCC3)ccc2c1 35.8
Cc1cc(N2CCC(O)C2)nc2ccccc12 (centres undefined) 33.5
Cc1cc(-n2cccc2)nc2ccccc12 41.5
FC1CCCN(c2ccc3ccccc3n2)C1 (centres undefined) 43.5
